Assay results reported in PubChem BioAssay (NCATS).
Several values for one entry are separate records, joined by “and”; a condition that tells them apart may be missing. Equal entries are not always repeated. Activity calls are given as the source filed them. Unless noted, calls follow the shape of the dose curve; as a rule, active = well fitted curve in the direction sought with a large enough effect; inconclusive = small, poorly fitted or top-dose-only effect, or another doubt; inactive = no such curve, though single readings can be large; an effect the other way counts as inactive or inconclusive.

Key:
[1] = molecular target: Ubiquitin carboxyl-terminal hydrolase 1 (Homo sapiens) (UniProt O94782); assay: Inhibitors of USP1/UAF1: Pilot qHTS (AID 504865); also: nearly all actives have a fitted effect of over 35% in size; also: potency is read from the fitted curve at half-maximal effect
Chain of Ubiquitin carboxyl-terminal hydrolase 1 (Homo sapiens) (O94782 whole entry, looked up): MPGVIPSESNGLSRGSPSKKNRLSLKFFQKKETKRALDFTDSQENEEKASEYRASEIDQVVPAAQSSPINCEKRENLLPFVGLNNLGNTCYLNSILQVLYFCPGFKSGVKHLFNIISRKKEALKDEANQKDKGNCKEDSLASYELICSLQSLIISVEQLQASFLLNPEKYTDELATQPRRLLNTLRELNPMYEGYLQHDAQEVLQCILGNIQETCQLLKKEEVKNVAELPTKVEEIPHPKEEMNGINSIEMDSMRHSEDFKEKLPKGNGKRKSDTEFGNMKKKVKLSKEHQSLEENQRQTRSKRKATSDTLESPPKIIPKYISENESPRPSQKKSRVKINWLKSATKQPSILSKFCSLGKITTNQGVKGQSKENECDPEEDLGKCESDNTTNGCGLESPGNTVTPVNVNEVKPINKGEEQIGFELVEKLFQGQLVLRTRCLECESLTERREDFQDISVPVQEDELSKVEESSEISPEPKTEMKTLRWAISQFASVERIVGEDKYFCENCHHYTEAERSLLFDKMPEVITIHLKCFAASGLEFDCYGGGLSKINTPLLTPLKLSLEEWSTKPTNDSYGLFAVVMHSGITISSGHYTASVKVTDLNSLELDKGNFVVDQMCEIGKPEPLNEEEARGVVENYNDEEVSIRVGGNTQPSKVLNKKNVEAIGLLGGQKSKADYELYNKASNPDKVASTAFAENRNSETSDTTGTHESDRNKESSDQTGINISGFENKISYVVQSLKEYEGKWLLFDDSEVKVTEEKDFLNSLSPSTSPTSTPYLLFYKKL
In short: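 USP1/UAF1 complex at 1 nM preincubated 15 min at room temperature with compound, then Ub-Rho substrate added at 150 nM final. Fluorescence (480/540 nm) read kinetically in 50 mM HEPES pH 7.8, 0.5 mM EDTA, 1 mM TCEP, 0.1 mg/ml BSA, 0.01% Tween-20.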

[2] = molecular target: Estrogen receptor (Homo sapiens) (UniProt P03372); assay: qHTS assay for small molecule antagonists of estrogen receptor alpha signaling (AID 588513; active = well fitted curve in the direction sought with a large enough effect in the signal ratio, with a control signal flat, not every such curve was filed as active; inconclusive = small, poorly fitted or top-dose-only effect, or effect the other way, or a change in a side signal; inactive = no such curve, though single readings can be large or run the other way; the % refers to the signal ratio; also: potency is read from the fitted curve at half-maximal effect)
In short: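 ER-alpha-UAS-bla GripTite HEK 293 cells in 2% charcoal/dextran-treated FBS medium; compounds titrated (1:2, duplicate), then stimulated with 0.5 nM 17-beta-estradiol for 18 h at 37C. CCF4 beta-lactamase fluorescence; Hill-fit IC50 and efficacy.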

[3] = molecular target: ATPase family AAA domain-containing protein 5 (Homo sapiens) (UniProt Q96QE3); assay: Validation screen for small molecules that inhibit ELG1-dependent DNA repair in human embryonic kidney (HEK293T) cells expressing luciferase-tagged ELG1 (AID 493107);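 also: cells co-treated with the DNA-damaging agent 5-fluorouridine alongside compound; series mostly up to about 46 µM; % is scaled to controls: 0 for no effect and ±100 for the full control effect; inhibitors lower the ELG1-luciferase luminescence signal; nearly all actives have a fitted effect of over 70% in size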
Chain of ATPase family AAA domain-containing protein 5 (Homo sapiens) (Q96QE3 whole entry, looked up, the tested form may be a part): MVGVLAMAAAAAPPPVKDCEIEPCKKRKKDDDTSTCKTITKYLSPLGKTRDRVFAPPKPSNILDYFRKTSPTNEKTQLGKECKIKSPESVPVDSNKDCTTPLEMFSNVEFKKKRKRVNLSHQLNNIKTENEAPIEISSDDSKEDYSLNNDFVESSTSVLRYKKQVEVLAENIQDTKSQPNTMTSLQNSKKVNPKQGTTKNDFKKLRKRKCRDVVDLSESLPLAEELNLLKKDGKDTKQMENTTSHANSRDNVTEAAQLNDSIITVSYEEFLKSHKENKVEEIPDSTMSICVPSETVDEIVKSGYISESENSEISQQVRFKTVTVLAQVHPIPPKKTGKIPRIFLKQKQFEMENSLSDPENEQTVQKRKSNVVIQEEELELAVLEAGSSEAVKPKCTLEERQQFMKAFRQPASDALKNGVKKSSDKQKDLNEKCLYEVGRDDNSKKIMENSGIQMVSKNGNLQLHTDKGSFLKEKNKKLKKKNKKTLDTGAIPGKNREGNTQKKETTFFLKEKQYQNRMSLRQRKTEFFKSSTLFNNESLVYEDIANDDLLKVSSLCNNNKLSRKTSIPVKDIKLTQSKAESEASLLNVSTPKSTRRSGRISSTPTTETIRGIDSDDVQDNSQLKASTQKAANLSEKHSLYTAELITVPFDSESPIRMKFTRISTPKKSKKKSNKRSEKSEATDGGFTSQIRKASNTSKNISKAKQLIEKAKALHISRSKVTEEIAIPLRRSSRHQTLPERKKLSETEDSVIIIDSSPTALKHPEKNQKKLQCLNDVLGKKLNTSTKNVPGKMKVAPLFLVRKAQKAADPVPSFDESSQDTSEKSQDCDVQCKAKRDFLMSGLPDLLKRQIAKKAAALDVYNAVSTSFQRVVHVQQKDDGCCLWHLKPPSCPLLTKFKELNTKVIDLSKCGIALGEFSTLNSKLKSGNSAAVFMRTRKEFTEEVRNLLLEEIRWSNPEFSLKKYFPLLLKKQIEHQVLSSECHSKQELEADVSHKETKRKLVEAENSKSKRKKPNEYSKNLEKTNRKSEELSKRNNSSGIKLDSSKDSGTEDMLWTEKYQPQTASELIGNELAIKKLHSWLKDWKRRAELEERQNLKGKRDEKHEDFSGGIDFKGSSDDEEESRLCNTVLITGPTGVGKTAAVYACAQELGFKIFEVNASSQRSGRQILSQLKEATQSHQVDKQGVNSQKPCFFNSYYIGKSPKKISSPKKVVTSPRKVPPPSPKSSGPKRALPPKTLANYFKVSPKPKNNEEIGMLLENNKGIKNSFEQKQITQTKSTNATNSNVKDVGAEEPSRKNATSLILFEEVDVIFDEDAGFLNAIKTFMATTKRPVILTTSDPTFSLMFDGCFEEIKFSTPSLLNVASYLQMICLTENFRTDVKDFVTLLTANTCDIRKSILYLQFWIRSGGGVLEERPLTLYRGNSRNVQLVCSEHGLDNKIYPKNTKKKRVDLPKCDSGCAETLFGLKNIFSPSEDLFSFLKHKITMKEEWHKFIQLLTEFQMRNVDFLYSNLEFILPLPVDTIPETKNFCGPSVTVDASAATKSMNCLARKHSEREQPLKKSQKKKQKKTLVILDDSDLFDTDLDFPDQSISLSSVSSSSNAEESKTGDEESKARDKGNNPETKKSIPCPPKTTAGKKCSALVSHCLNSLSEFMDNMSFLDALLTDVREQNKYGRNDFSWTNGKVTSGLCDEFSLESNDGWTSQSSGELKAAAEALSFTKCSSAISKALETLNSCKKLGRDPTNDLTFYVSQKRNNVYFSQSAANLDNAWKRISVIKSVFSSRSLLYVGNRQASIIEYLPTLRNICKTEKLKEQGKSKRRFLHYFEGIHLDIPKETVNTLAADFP
In short: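 Luminescence from ONE-Glo, developed 30 min at room temperature, served as read-out of ELG1-luciferase levels. Beforehand, reporter HEK293T cells received 5-fluorouridine plus test compound for 16 hr at 37 °C.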

[4] = molecular target: Thyrotropin-releasing hormone receptor (Homo sapiens) (UniProt P34981); assay: qHTS for Small Molecule Agonists and Allosteric Enhancers of Human TRH Receptor: Validation Screen for Agonists (AID 493127;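 active = calcium activation more than 3 SD above the typical response in the agonist read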;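 also: intracellular calcium rise by fluo-8 fluorescence before TRH EC20 addition; 0% is about no effect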); conditions: TRH receptor agonist cell assay; at 2 µM; stronger effect = higher value
In short: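 Cells 2000/well, 10% FCS, 18 h 33.5C/5% CO2 → fluo-8 Ca dye, RT 30 min–1.5 h → FDSS baseline 10 × 1 s → compound added → 230 cycles (1 s/cycle) agonist mode. TRH controls.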

[5] = qHTS for Inhibitors of Cell Surface uPA Generation: Validation Assay (AID 493164); also: 0% is about no effect
In short: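 RAW 264.7 cells (4000/well) were plated overnight, then exposed for 18 h at 37 C, 5% CO2 to compounds in a 7-point 1:5 titration (2.45 nM–38.3 uM final). Intracellular ATP was read by ATP-Lite luminescence.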

[6] = molecular target: Galactokinase (Homo sapiens) (UniProt P51570); assay: qHTS Validation Assay for Inhibitors of Human Galactokinase (GALK) (AID 493189); also: 0% is about no effect
In short: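 GALK (5 nM) with 35 uM ATP and 100 uM galactose in HEPES pH 8.0 with MgCl2, NaCl, DTT and BSA. Reaction ran 1 h at room temperature. Residual ATP read by Kinase-Glo Plus luminescence.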

[7] = Validation screen for small molecules that induce DNA re-replication in SW480 colon adenocarcinoma cells (AID 504364); also: 0% is about no effect
In short: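 250 cells/well; compound pinned in; 48 hr, 37 C, 5% CO2; Hoechst added, 40 min; nuclear fluorescence imaged, 405 ex / 500-530 em; re-replication scored as increase in high-intensity nuclei.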

[8] = molecular target: phosphoglycerate mutase (Leishmania major) (UniProt Q4Q090); assay: qHTS Validation Assay to Find Inhibitors of Phosphoglycerate Mutase (AID 504548);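 also: end-point luminescence from Kinase-GloPlus after the PGAM reaction; series mostly up to about 58 µM; % is scaled to controls: 0 for no effect and ±100 for the full control effect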
Chain of phosphoglycerate mutase (Leishmania major) (Q4Q090 1-553): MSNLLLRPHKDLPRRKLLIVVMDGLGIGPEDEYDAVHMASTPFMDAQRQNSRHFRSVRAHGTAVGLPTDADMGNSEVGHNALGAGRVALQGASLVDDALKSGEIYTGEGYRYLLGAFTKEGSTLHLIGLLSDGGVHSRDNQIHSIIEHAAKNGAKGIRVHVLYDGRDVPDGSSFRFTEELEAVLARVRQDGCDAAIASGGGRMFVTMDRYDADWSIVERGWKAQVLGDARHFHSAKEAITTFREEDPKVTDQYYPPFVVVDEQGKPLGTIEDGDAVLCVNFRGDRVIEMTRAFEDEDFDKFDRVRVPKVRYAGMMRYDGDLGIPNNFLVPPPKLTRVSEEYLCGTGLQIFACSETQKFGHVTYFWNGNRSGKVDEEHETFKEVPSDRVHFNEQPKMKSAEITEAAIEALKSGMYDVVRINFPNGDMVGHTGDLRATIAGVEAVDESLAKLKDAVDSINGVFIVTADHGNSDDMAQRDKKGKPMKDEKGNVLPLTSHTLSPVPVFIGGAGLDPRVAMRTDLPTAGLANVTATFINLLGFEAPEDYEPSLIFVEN
In short: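 L. major PGAM (1.25nM final) was added to substrate buffer and pinned compound, incubated 45 minutes at room temperature, then Kinase-GloPlus added; luminescence read after 10 minutes. Buffer: 100 mM TEA pH 7.6, 5 mM MgCl2, 0.01% Tween-20.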

[9] = qHTS for Inhibitors of ATXN expression: Validation of Cytotoxic Assay (AID 588349); also: % is scaled to controls: 0 for no effect and ±100 for the full control effect
In short: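 Read-out: ATP-based luminescence (CellTiter Glo) reflecting viability of HEK293 cells after 72 hr incubation at 37 degrees C with a concentration series of each compound.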

[10] = qHTS for Inhibitors of ATXN expression: Validation (AID 588378); also: series mostly up to about 57 µM; % is scaled to controls: 0 for no effect and ±100 for the full control effect; nearly all actives have a fitted effect of over 75% in size
In short: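 HEK293 cells carrying ATXN2-firefly luciferase reporter, treated with compound 24 h at 37 °C. Viability read first by CellTiter-Fluor (405/525 nm), then reporter expression by Bright-Glo luminescence; controls were a known ATXN2 expression inhibitor and a luciferase inhibitor.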

[11] = molecular target: Glucocorticoid receptor (Homo sapiens) (UniProt P04150); assay: qHTS assay for small molecule agonists of glucocorticoid receptor signaling (AID 588532; active = well fitted curve in the direction sought with a large enough effect in the signal ratio, with a control signal flat; inconclusive = small, poorly fitted or top-dose-only effect, or a change in a side signal; inactive = no such curve, though single readings can be large or run the other way; the % refers to the signal ratio;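 also: 100% = dexamethasone at 0.1 µM and 0% = DMSO only wells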); conditions: HeLa MMTV-bla, beta-lactamase ratio, agonist, 18 h; stronger effect = higher value; percent of dexamethasone control, DMSO zero
Chain of Glucocorticoid receptor (Homo sapiens) (P04150 whole entry, looked up): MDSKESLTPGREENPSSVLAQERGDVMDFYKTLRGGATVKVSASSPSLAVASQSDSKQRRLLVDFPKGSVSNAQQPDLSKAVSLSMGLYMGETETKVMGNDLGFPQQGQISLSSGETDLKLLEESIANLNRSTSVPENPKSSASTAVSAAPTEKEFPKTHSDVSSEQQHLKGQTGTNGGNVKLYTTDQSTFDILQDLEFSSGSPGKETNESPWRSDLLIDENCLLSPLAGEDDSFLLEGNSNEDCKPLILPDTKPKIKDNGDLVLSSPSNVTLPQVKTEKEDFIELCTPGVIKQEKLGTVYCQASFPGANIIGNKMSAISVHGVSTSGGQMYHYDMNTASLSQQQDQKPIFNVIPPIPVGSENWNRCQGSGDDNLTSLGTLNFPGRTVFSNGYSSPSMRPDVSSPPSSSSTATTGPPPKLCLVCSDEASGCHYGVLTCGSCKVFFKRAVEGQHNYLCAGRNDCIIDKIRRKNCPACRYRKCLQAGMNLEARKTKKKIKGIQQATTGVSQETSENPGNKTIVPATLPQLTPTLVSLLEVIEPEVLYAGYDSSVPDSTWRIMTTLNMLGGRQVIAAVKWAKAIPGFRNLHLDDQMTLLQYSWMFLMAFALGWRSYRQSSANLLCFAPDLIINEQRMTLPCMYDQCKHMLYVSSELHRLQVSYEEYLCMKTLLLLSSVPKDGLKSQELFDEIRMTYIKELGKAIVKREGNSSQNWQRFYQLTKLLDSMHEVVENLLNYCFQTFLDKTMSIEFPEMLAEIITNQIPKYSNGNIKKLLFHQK
In short: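 MMTV-bla HeLa beta-lactamase reporter cells in 1% charcoal/dextran FBS medium, compounds up to 92 uM for 18 h at 37 C, CCF4 readout; normalized to 0.1 uM dexamethasone (100%), EC50 and efficacy from Hill fits.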

[12] = Nrf2 qHTS screen for inhibitors: Validation (AID 493153; active = well fitted inhibition curve with a large enough effect in the main read-out, with a control signal flat, not every such curve was filed as active; inconclusive = small, poorly fitted or top-dose-only effect, or effect the other way, or a change in a side signal; inactive = no such curve, though single readings can be large or run the other way; also: potency is read from the fitted curve at half-maximal effect); conditions: Potency: luciferase luminescence; viability change: measured here: cytotoxicity max response
In short: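 Luminescence from an ARE-firefly luciferase reporter in A549 cells gives Nrf2 inhibition; an earlier CellTiter-Fluor fluorescent read flags cytotoxicity. Cells in 5% FBS OPTI-MEM received compound dilution series for 18-24 h at 37°C.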

[13] = molecular target: Peptidyl-prolyl cis-trans isomerase NIMA-interacting 1 (Homo sapiens) (UniProt Q13526); assay: qHTS Validation Assay to Find Inhibitors of Pin1 (AID 504536; active = well fitted inhibition curve with a large enough effect in the polarisation, with a control signal flat, not every such curve was filed as active; inconclusive = small, poorly fitted or top-dose-only effect, or effect the other way; the % refers to the polarisation;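 also: 0% = full Pin1 enzyme wells and -100% = no-enzyme wells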)
Chain of Peptidyl-prolyl cis-trans isomerase NIMA-interacting 1 (Homo sapiens) (Q13526 whole entry, looked up): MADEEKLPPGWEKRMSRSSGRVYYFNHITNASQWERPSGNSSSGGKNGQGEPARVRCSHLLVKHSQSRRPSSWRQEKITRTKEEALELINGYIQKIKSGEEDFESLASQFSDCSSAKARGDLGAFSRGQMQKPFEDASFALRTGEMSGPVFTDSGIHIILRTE
In short: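 Fluorescence polarization competition: compounds (titration) displace HiFluor-488-labeled Pin1-1b peptide from Pin1 (0.3 uM final) in pH 7.5 HEPES buffer with DTT, 10 min at room temperature; %Activity normalized to no-enzyme wells, curves fitted.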

[14] = molecular target: Phosphoglycerate kinase, glycosomal (Trypanosoma brucei brucei) (UniProt P07378); assay: qHTS Validation Assay to Find Inhibitors of Phosphoglycerate Kinase (AID 504547); also: potency is read from the fitted curve at half-maximal effect
Chain of Phosphoglycerate kinase, glycosomal (Trypanosoma brucei brucei) (P07378 whole entry, looked up): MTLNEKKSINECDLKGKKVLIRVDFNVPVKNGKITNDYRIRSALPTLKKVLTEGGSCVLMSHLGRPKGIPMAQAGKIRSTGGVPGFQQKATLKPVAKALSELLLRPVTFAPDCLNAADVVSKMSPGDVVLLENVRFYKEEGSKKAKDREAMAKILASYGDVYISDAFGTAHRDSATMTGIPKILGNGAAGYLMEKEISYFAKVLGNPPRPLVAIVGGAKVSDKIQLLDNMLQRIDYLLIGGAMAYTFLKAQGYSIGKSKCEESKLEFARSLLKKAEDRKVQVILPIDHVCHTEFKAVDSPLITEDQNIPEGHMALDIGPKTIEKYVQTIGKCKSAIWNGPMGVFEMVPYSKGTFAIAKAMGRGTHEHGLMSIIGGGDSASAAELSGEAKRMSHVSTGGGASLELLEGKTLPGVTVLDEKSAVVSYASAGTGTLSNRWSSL
In short: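 PGK activity was coupled to GAPDH (100nM final), which generates the unstable substrate 1,3-bisphosphoglycerate in-well. Reactions ran 60 minutes at room temperature in 100mM TEA pH 7.6, 5mM MgCl2, 0.01% Tween-20, then Kinase-Glo Plus luminescence was read.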

[15] = molecular target: Bile acid receptor (Homo sapiens) (UniProt Q96RI1); assay: qHTS assay for small molecule antagonists of farnesoid X receptor signaling (AID 588526; calls by dose curve; also: % is scaled to controls: 0 for no effect and ±100 for the full control effect)
Chain of Bile acid receptor (Homo sapiens) (Q96RI1 whole entry, looked up): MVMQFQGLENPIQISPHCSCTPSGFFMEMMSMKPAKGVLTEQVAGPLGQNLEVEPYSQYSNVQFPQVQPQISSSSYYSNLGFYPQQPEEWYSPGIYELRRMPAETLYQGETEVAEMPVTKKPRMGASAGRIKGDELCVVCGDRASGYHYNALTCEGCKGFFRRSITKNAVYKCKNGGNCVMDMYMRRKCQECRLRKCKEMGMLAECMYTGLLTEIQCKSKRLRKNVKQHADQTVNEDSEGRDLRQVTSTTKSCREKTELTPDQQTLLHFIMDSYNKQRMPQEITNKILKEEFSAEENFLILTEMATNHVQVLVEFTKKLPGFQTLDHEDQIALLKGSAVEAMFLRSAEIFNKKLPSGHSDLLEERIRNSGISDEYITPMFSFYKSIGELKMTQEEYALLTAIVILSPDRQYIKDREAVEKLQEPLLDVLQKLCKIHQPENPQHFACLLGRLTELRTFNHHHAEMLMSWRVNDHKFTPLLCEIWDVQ
In short: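 Antagonist mode: titrated compounds tested against chenodeoxycholic acid stimulation (normalized to 50 uM CDCA and DMSO) in GeneBLAzer HEK293T cells for 16 h. Beta-lactamase read by CCF4 fluorescence; IC50 from Hill fits.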

[16] = Validation screen for small molecules that induce genotoxicity in human embryonic kidney (HEK293T) cells expressing luciferase-tagged ELG1 (AID 493106); also: 0% is about no effect
In short: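 Luminescence from an ELG1-luciferase fusion serves as the read-out, rising when genetic stress elevates ELG1 protein. HEK293T reporter cells (2,000 per well) received 23 nL compound, incubated 16 hr at 37 °C, then ONE-Glo for 30 min at room temperature.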

[17] = molecular target: Androgen receptor (Homo sapiens) (UniProt P10275); assay: qHTS assay for small molecule agonists of androgen receptor signaling (AID 588515; active = well fitted curve in the direction sought with a large enough effect in the signal ratio, with a control signal flat; inconclusive = small, poorly fitted or top-dose-only effect, or effect the other way, or a change in a side signal; inactive = no such curve, though single readings can be large or run the other way; the % refers to the signal ratio; also: % is scaled to controls: 0 for no effect and ±100 for the full control effect); conditions: AR-UAS-bla HEK293, beta-lactamase ratio, agonist 16 h; stronger effect = higher value
In short: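 EC50 and efficacy came from Hill fits of titrations (up to 92 uM) normalized to 30 nM R1881 as 100% and DMSO as 0%. Compound exposure was 16 h at 37 C on AR-UAS-bla HEK293 cells, with a 405/460/530 nm CCF4 fluorescence read.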

[18] = molecular target: Androgen receptor (Homo sapiens) (UniProt P10275); assay: qHTS assay for small molecule antagonists of androgen receptor signaling (AID 588516; active = well fitted curve in the direction sought with a large enough effect in the signal ratio, with a control signal flat, not every such curve was filed as active; inconclusive = small, poorly fitted or top-dose-only effect, or effect the other way, or a change in a side signal; inactive = no such curve, though single readings can be large or run the other way; the % refers to the signal ratio; also: % is scaled to controls: 0 for no effect and ±100 for the full control effect)
In short: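 AR-UAS-bla GripTite HEK 293 cells (2000/well) treated with compound titrations plus 10 nM R1881 for 16 h at 37C. Beta-lactamase read by CCF4 FRET (460/530 nm); IC50 from Hill fits, normalized to R1881 and DMSO control wells.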

Cc1ncc([N+](=O)[O-])n1CCO
inactive: Potency [1] | Potency [2]

Nc1nc(N)c2nc(CNc3ccc(C(=O)NC(CCC(=O)O)C(=O)O)cc3)cnc2n1 (stereo not given)
inactive: Potency [3] | activation [4] 1% | outcome [5] | outcome [6] | outcome [7] | outcome [8] | Potency [9] | Potency [10] | activation [11] 7.7%

OCc1ccc(-c2nn(Cc3ccccc3)c3ccccc23)o1
inactive: Potency [3] | activation [4] 0.188% | Potency [12] | outcome [5] | outcome [6] | outcome [7] | outcome [13] | Potency [14] | outcome [8] | Potency [1] | Potency [9]
4.14%: viability change [12]

Cc1noc(NS(=O)(=O)c2ccc(N)cc2)c1C
inactive: Potency [1] | Potency [2] | outcome [15]

COc1cc2ncnc(Nc3cccc(Cl)c3)c2cc1OC
inactive: outcome [16] | activation [4] -6.5% | outcome [5] | outcome [6] | outcome [7] | outcome [13] | Potency [14] | outcome [8] | Potency [1] | Potency [9] | Potency [10]

Nc1nc(=S)c2[nH]cnc2[nH]1
inactive: Potency [1]

CC(=O)[C@H]1CC[C@H]2[C@@H]3CCC4=CC(=O)CC[C@]4(C)[C@H]3CC[C@]12C
inactive: outcome [5] | outcome [6] | outcome [7] | outcome [13] | Potency [14] | outcome [8] | Potency [9] | Potency [10]

CN(C)c1ccc(C(=C2C=CC(=[N+](C)C)C=C2)c2ccc(N(C)C)cc2)cc1
inactive: activation [11] -0.396% and -10.9%
active: Potency [1] 20 µM and 22.4 µM | Potency [2] 28.2 µM [inconclusive]

CCN(CC)CCn1c(=O)c(Cc2ccc(OC)cc2)nc2ccccc21
inactive: outcome [16] | Potency [3] | Potency [12] | outcome [5] | outcome [13] | Potency [14] | outcome [8] | Potency [1] | Potency [9] | Potency [10]
-5.84%: viability change [12]

N=C(N)c1ccc(OCCCCCOc2ccc(C(=N)N)cc2)cc1
inactive: Potency [1] | Potency [2] | activation [11] -5.79% and -1.59%

O=S(=O)(O)CCS
inactive: Potency [1]

O=C(O)C1CCCN(CCC=C(c2ccccc2)c2ccccc2)C1 (stereo not given)
-7.12%: viability change [12]
inactive: outcome [16] | Potency [3] | activation [4] 0.875% | Potency [12] | outcome [5] | outcome [6] | outcome [7] | outcome [13] | Potency [14] | outcome [8] | Potency [1] | Potency [9] | Potency [10]

CC(C)(C)C(=O)OCOP(=O)(COCCn1cnc2c(N)ncnc21)OCOC(=O)C(C)(C)C
inactive: Potency [1]

N[C@@H](Cc1ccc(O)c(O)c1)C(=O)O
active: Potency [14] 9.53 µM
inactive: outcome [16] | Potency [3] | Potency [12] | outcome [5] | outcome [8] | Potency [1] | Potency [9] | Potency [10] | outcome [15] | activation [11] -2.15%
-3.54%: viability change [12]

COc1ccc2c(c1)c(CC(=O)OCC(=O)O)c(C)n2C(=O)c1ccc(Cl)cc1
inactive: Potency [1]

CC(=O)CC(c1ccccc1)c1c(O)c2ccccc2oc1=O (stereo not given)
inactive: Potency [1]

Cc1cc(NS(=O)(=O)c2ccc(N)cc2)no1
inactive: outcome [15] | activation [11] 9.43%

COc1ccc2cc3[n+](cc2c1OC)CCc1cc2c(cc1-3)OCO2
inactive: Potency [1] | Potency [2] | activation [11] 1.14%

COC(=O)Nc1nc2ccc(S(=O)c3ccccc3)cc2[nH]1 (stereo not given)
inactive: Potency [1]

CC(C)(C)NC(=O)[C@H]1CC[C@H]2[C@@H]3CC[C@H]4NC(=O)C=C[C@]4(C)[C@H]3CC[C@]12C
inactive: activation [4] 0.688% | outcome [6] | outcome [7]

CC1CC2C3CCC4=CC(=O)C=C[C@]4(C)[C@@]3(F)[C@@H](O)C[C@]2(C)[C@@]1(O)C(=O)CO (stereo not given in full)
inactive: outcome [16] | Potency [3] | outcome [5] | outcome [13] | Potency [14] | outcome [8] | Potency [1] | Potency [9] | Potency [10]
-3.14%: viability change [12]
active: Potency [12] 0.013 µM

Cc1nnc(NS(=O)(=O)c2ccc(N)cc2)s1
inactive: Potency [1] | Potency [2] | activation [17] -1.65% | outcome [18]

O=C(N[C@H](CO)[C@H](O)c1ccc([N+](=O)[O-])cc1)C(Cl)Cl
inactive: Potency [1] | Potency [2]

NC(=O)c1ccc2[nH]ccc2c1
-7.5%: viability change [12]
inactive: outcome [16] | Potency [12] | outcome [5] | outcome [13] | Potency [14] | outcome [8] | Potency [1] | Potency [9] | Potency [10]

O=S(=O)(c1cccc2cnccc12)N1CCCNCC1
inactive: Potency [1]
